This is part of a sample that, as a whole, favours compounds with a hit. Of some 83,000 tested, about 20% had one in any assay.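 Compound tested at a single concentration for 48 hours in 96-well plates; a percent growth value below 10 was scored as active.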 A number with no mark means an inactive call. Active and inactive are the calls of the source.

What all share (experiment): NCI-60 one-dose screen, 48 h (100 = growth as untreated, 0 = no growth, -100 = all killed)
Conditions in all cases: 10 µM unless noted

Test [1] has as its system SR leukemia.
Test [2] concerns RPMI-8226 leukemia.
Test [3] has as its system OVCAR-8 ovarian.
Test [4] relates to OVCAR-5 ovarian.
In test [5] the test system is OVCAR-4 ovarian.
Test [6] concerns SK-OV-3 ovarian.
The test system of test [7] is IGROV1 ovarian.
Test [8] has as its system OVCAR-3 ovarian.
Test [9] deals with HS 578T breast.
Test [10] deals with NCI/ADR-RES ovarian.

On to `O=C(N/N=C/c1ccccc1SSc1ccccc1/C=N/NC(=O)c1ccccc1)c1ccccc1`, for which the growth in test [1] is 18.9%; in [2], 31.1%; in [3] it was 24.9%; in test [4] it was 85.2%; in test [5] it was 38.5%; in test [6], 43%. For the same molecule, the growth was 30.6% in test [7], 31.1% in test [8], 75.4% in test [9] and 9.77% (active) in test [10].
Regarding `COc1ccc(-c2nc3c(c(C)nn3-c3ccc(F)cc3)c(=O)[nH]2)cc1`, the growth is 15.9% in test [1]; 89.8% in [2]; 60.7% in test [3]; 85.9% in test [4]; -39.3% (active) in [5]; 31.5% in [6]. Moreover, the growth in test [7] was 53.8%; in test [8] it was 55%; in test [9] it was 63.4%; in test [10], 63.9%.
For `Cc1csc(Nc2nc(-c3cccc(Br)c3)nc(C(Cl)(Cl)Cl)n2)n1`, the growth in test [1] is 67.7%; in [2] it was 35.8%; in test [3], 75.6%; in [4] it was 69.9%; in test [5] it was 76.8%; in [6] it was 76.1%. Moreover, the growth in test [7] was 91.9%; in test [8] it was 14.9%; in [9], 59.6%; in [10], 60.4%.
For the molecule `Cc1ccc(-c2ccc(Nc3ccccc3)nn2)cc1S(N)(=O)=O`, the growth in test [1] was 23.6%; in test [2], 86.1%; in test [3], 94.1%; in [4], 101%; in [5] it was 94.7%; in test [6] it was 100%. The figures for the growth in test [7] and in test [8] were 97.3% and 94.6%, respectively.
For the molecule `COc1ccc(C2CC(=O)c3c(nc4ccc(Cl)cc4c3N)C2)cc1` (configuration not stated), the growth in [1] was 88.7%; in [2], 103%; in [3] it was 107%; in test [4], 95.4%; in test [5], 102%; in test [6], 117%. Besides, the growth was 99.7% in test [7], 112% in [8], 115% in test [9] and 105% in [10].
For the molecule `OCCNc1nc(Nc2ccc(Cl)c(Cl)c2)nc2ccccc12`, the growth in test [1] is 3.46% (active); in [2] it was 30.7%; in test [3], 37.5%; in [4] it was 78.3%; in test [5], 44.8%; in test [6], 62.8%. In addition, the values for the growth in test [7], in test [8] and in [9] were 39.1%, 48.2% and 53.3%, respectively.
For `CN(C)CCCC1(c2ccc(F)cc2)OCc2cc(-c3ccc(C(F)(F)F)nc3)ccc21` (configuration not stated), the growth in [1] is 11.9%; in [2], 69.2%; in test [3], 83.6%; in test [4] it was 85.5%; in test [5], 66.4%; in test [6], 80.3%. Further, the growth is 66.5% in test [7], 84.6% in [8], 61.9% in test [9] and 84.1% in [10].
`CC1(C)C(=O)CC[C@]2(C)[C@H]3C(=O)C=C4[C@@H]5C[C@@](C)(C(=O)NCCNCCN)CC[C@]5(C)CC[C@@]4(C)[C@]3(C)CC[C@@H]12`: the growth in test [1] is 20%; in [2], 91.1%; in [3], 99.6%; in [4], 108%; in test [5], 105%; in [6] it was 104%. The growth in test [7] is 96.4%; in [8] it was 104%; in test [9] it was 97.5%; in test [10], 102%.
On to `COc1cc(/C=N/Nc2ncnc3c2c(C)nn3-c2ccc(F)cc2)ccc1O`, for which the growth is 77% in test [1]; 92.5% in test [2]; 96.4% in [3]; 131% in test [4]; 90.3% in [5]; 99.2% in [6]. Besides, the growth in [7] was 79.5%; in [8], 75.8%; in test [9] it was 99.1%; in test [10], 95.7%.
In the case of `O=C1C(=O)c2ccccc2C(O)=C1CCCc1ccc(C2CCCCC2)cc1`, the growth in [1] was 35.6%; in test [2], 21.1%; in test [3] it was 51.4%; in [4], 61.7%; in test [5] it was 58.2%; in test [6], 56.6%. The growth in test [7] is 51.3%; in test [8], 18%; in test [9], 53.4%; in test [10], 42.8%.
In the case of `Brc1ccc(Cn2nnnc2-c2ccn(-c3ccccc3)n2)cc1`, the growth is 56.4% in test [1]; 59.2% in test [2]; 110% in test [3]; 32% in [4]; 72.7% in test [5]; 82.1% in test [6]. The growth in test [7] is 77.8%; in [8], 86.8%; in test [9], 77.7%; in test [10] it was 27.5%.
In the case of `CN1CCN(CCOc2ccc(-c3cnc4c(-c5cccc(F)c5)cnn4c3)cc2)CC1`, the growth in test [1] is -12.8% (active); in test [2], 31.7%; in [3], 69.8%; in test [4] it was 84.6%; in [5] it was 65.5%; in [6], 106%. Also, the growth in test [7] was 63.8%; in test [8], 56.1%; in [9], 77.6%; in [10], 72.8%.
With `Fc1ccc(Nc2ccc3c(OCCCN4CCOCC4)cccc3n2)cc1F`, the growth in test [1] is 28%; in test [2] it was 41.3%; in test [3] it was 117%; in test [4], 67.8%; in test [5], 79%; in test [6], 96.9%. Further, the growth was 82.4% in test [7], 85.8% in test [8], 67.5% in [9] and 76.9% in test [10].
With `COc1ccc(/C=C/C(=O)NCCO)cc1`, the growth in test [1] was 91.9%; in test [2] it was 105%; in [3], 96.4%; in test [4], 88.2%; in test [5] it was 103%; in test [6], 94.2%. The growth in test [7] is 98.3%; in [8] it was 101%; in test [9], 92.4%; in test [10] it was 104%.
